Inhibition data for 15 molecules are collected here from ChEMBL document CHEMBL1157539, “Thousands of chemical starting points for antimalarial lead identification” (Nature, 2010).

The subject of this assay is Plasmodium falciparum. The assay can be described thus: GSK_TCMDC: Inhibition of Plasmodium falciparum 3D7 in whole red blood cells, using parasite LDH activity as an index of growth. Test compounds present at 2uM. The class given is functional.
The term Inhibition denotes the relative decrease from the control value, in per cent. A higher Inhibition goes with a strong effect. For `CN1CCCC(OC(=O)c2ccccc2)C1` (stereo not given), the Inhibition worked out at 100%.
`Cc1cccc2nc(-c3ccc(-c4ccc(CNCCN5CCNCC5)cc4)s3)[nH]c12.O=C(O)C(F)(F)F` gave an Inhibition of 88%.
As for `Fc1ccc(CNc2ncc(-c3ccsc3)c(-c3nccs3)n2)cc1`, the Inhibition was determined as 94%.
`C[C@H](Cc1ccc(OCCCCCCOc2ccc(C[C@@H](C)NC[C@H](O)c3cccc(Cl)c3)cc2)cc1)NC[C@H](O)c1cccc(Cl)c1.Cl`: the Inhibition is given as 99%.
As to `O=C(/C=C/c1ccccc1)N1CCOC(CCN2CCC(c3ccccc3)CC2)(c2ccc(Cl)c(Cl)c2)C1` (stereo not given), the Inhibition worked out at 89%.
Consider `Cc1cc(N[C@@H](CC(C)C)C(=O)NCc2cccc(F)c2)nc(Nc2ccccc2)n1.O=C(O)C(F)(F)F`, for which the Inhibition amounted to 100%.
Then `Cc1c(C(=O)C2CC2CN2CCC(N3CCCC3)CC2)sc2ccccc12` (stereo not given), with 94%; and `CCC(CC)n1c(COC)cc2c3c(N)nc(N)nc3ccc21`, with 95%.
Then `Fc1ccc(C=NN=c2cc[nH]c3ccccc23)cc1`, with 100%; and `CCCc1cc(OC)c(C[C@H]2c3cc(O)c(Cl)cc3CCN2C)cc1OC.Cl`, with 97%; and `CC(=O)c1sc(Cc2nc3ccccc3s2)nc1C`, with 94%.
`Cc1cccc(OC(C)C(=O)Nc2cc(C(F)(F)F)ccc2N2CCOCC2)c1` (stereo not given) yielded an Inhibition of 100%.
On to `Cc1ccc2nc(Cl)c3cc(C(=O)NCCCN4CCCC4)sc3c2c1`, for which the Inhibition was determined as 89%.
For `Cc1nc(-c2cccc(NCc3ccccc3)c2)[nH]c1C.Cl`, the Inhibition was 100%.
As for `COc1cc(Cl)c(C)cc1-n1cc(C(=O)c2cc(Br)ccc2O)cc(C#N)c1=O`, the Inhibition amounted to 95%.
